Source: PubChem BioAssay (NCI)
This is part of a sample that, as a whole, favours compounds with a hit. Of some 79,000 tested, about 15% had one in any assay. The source made the active and inactive calls. Rule as the data show it: active = growth inhibition above about 70%; inactive = the rest.

Experiments:
[1] = NCI Yeast Anticancer Drug Screen. Data for the mec2-1 strain (AID 157); conditions: S. cerevisiae mec2-1 strain, active compounds read high
Outline: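 Each compound was tested on mec2-1 yeast, a strain altered in DNA damage repair or cell cycle control. Growth inhibition is reported relative to vehicle.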

[2] = NCI Yeast Anticancer Drug Screen. Data for the rad14 strain (AID 159);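 also: 0% = growth of vehicle-treated control cultures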; conditions: S. cerevisiae rad14 strain growth inhibition, active compounds read high
Outline: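 Growth inhibition vs vehicle controls; genetically altered yeast strain (DNA damage repair defect) treated with test compounds.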

[3] = NCI Yeast Anticancer Drug Screen. Data for the sgs1 mgt1 strain (AID 161);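 also: 0% = growth of cultures given vehicle only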; conditions: S. cerevisiae sgs1 mgt1 strain, active compounds read high
Outline: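 Inhibition of yeast growth, normalised to vehicle-treated controls, is reported for a strain bearing genetic alterations in DNA damage repair.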

[4] = NCI Yeast Anticancer Drug Screen. Data for the CLN2oe strain (AID 163);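 also: 0% = growth of vehicle-only control cultures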; conditions: S. cerevisiae CLN2oe strain, active compounds read high
Outline: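 First, the altered yeast strain was treated with each compound; second, its growth was measured; finally, inhibition was derived by comparison with vehicle controls.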

[5] = NCI Yeast Anticancer Drug Screen. Data for the cln2 rad14 strain (AID 165);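 also: 0% = growth equal to vehicle treated cultures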; conditions: S. cerevisiae cln2 rad14 strain, active compounds read high
Outline: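 Test compounds were added to cln2 rad14 yeast cultures; inhibition of growth was then determined by comparison with vehicle treatment.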

[6] = NCI Yeast Anticancer Drug Screen. Data for the bub3 strain (AID 167); conditions: S. cerevisiae bub3 mutant strain, active compounds read high
Outline: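 Readout: yeast growth inhibition, expressed relative to vehicle-only wells. The test organism is a mutant strain from a panel with lesions in DNA repair or checkpoint genes.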

[7] = NCI Yeast Anticancer Drug Screen. Data for the wt2 strain (AID 169);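 also: 0% = growth of vehicle-treated yeast cultures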; conditions: S. cerevisiae wt2 strain growth inhibition, active compounds read high
Outline: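 The panel's yeast strains carry defined changes in DNA repair or cell cycle genes. Each strain is grown with compound, and growth loss is scored relative to vehicle.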

[8] = NCI Yeast Anticancer Drug Screen. Data for the mlh1 strain (AID 171);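 also: 0% = growth of vehicle-treated control cultures of the same strain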; conditions: S. cerevisiae mlh1 strain growth inhibition, active compounds read high
Outline: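 Inhibition values reflect reduced yeast growth in the presence of compound, referenced to vehicle controls, using a strain chosen for its alteration in DNA repair or cell cycle control.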

[9] = NCI Yeast Anticancer Drug Screen. Data for the sgs1 strain (AID 173);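 also: 0% = growth of vehicle-only control cultures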; conditions: S. cerevisiae sgs1 mutant, active compounds read high
Outline: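 Vehicle-treated cultures served as reference for growth inhibition of a yeast strain altered in DNA damage repair or cell cycle control after compound exposure.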

[10] = NCI Yeast Anticancer Drug Screen. Data for the mlh1 rad18 strain (AID 175); conditions: S. cerevisiae mlh1 rad18 strain growth inhibition, active compounds read high
Outline: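 Inhibition values reflect reduced growth of mutant yeast versus vehicle-treated controls following compound exposure; the mutations affect DNA damage repair.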

[11] = NCI Yeast Anticancer Drug Screen. Data for the rad18 strain (AID 177); conditions: S. cerevisiae rad18 mutant growth inhibition, active compounds read high
Outline: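 Steps: expose repair-mutant yeast to compound; measure growth; express as inhibition relative to vehicle control.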

[12] = NCI Yeast Anticancer Drug Screen. Data for the rad52 strain (AID 147);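 also: 0% = growth of vehicle-treated control cultures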; conditions: S. cerevisiae rad52 mutant growth inhibition, active compounds read high
Outline: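 Inhibition of yeast growth, referenced to vehicle controls, was the measured output for a strain with defective DNA damage repair.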

[13] = NCI Yeast Anticancer Drug Screen. Data for the wt1 strain (AID 149);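 also: 0% = growth of vehicle-treated wt1 cultures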; conditions: S. cerevisiae wt1 strain (SPY 50644) growth inhibition, active compounds read high
Outline: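 Growth inhibition read against vehicle controls after compound exposure of the wt1 yeast strain.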

[14] = NCI Yeast Anticancer Drug Screen. Data for the rad50EPP+ strain (AID 151);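 also: 0% = growth of vehicle-treated control cultures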; conditions: S. cerevisiae rad50 mutant strain, active compounds read high
Outline: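 Genetically defined yeast (rad50EPP+, DNA damage repair alteration) is grown with compound, and inhibition of growth is expressed relative to vehicle-treated controls.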

[15] = NCI Yeast Anticancer Drug Screen. Data for the mgt1 strain (AID 153); conditions: S. cerevisiae mgt1 mutant growth inhibition, active compounds read high
Outline: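 In the mgt1 strain, test compounds were added and growth inhibition was determined relative to vehicle-treated controls.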

[16] = NCI Yeast Anticancer Drug Screen. Data for the rad50 strain (AID 155);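 also: 0% = growth of vehicle-only cultures of the same strain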; conditions: S. cerevisiae rad50 strain growth inhibition, active compounds read high
Outline: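 Readout: growth inhibition relative to vehicle-treated cultures. Compound exposure was carried out in a genetically defined yeast strain deficient in DNA damage repair.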

[17] = at 5.0 µM (retest, dose inferred, filed as 0.5)
[18] = at 50.0 µM (retest, dose inferred, filed as 5.0)

Measured: growth inhibition

Cc1cc(C)nc(NS(=O)(=O)c2ccc(Nc3c4ccccc4nc4c(C(=O)NCCO)cccc34)cc2)n1
inactive: [1]; [17] -13% | [1]; at 11.0 µM 1% | [1]; at 33.0 µM 3% | [1]; [18] 6% | [1]; at 50.0 µM 3.4% | [1]; at 100.0 µM 24% | [2]; at 1.2 µM 0% | [2]; at 3.7 µM 1% | [2]; at 11.0 µM 4% | [2]; at 33.0 µM 9% | [2]; at 100.0 µM 26% | [3]; [17] -9% | [3]; [18] 56% | [3]; at 50.0 µM -10.7% | [4]; at 1.2 µM 0% | [4]; at 3.7 µM -3% | [4]; at 11.0 µM -3% | [4]; at 33.0 µM -2% | [4]; at 100.0 µM 10% | [5]; [17] 16% | [5]; [18] 6% | [6]; at 1.2 µM 0% | [6]; at 3.7 µM 0% | [6]; [17] -17% | [6]; at 11.0 µM 2% | [6]; at 33.0 µM 0% | [6]; [18] 2% | [6]; at 50.0 µM 0% | [6]; at 100.0 µM 16% | [7]; at 1.2 µM -1% | [7]; at 3.7 µM -2% | [7]; at 11.0 µM -2% | [7]; at 33.0 µM -2% | [7]; at 100.0 µM 27% | [8]; at 1.2 µM -3% | [8]; at 3.7 µM -2% | [8]; at 11.0 µM 0% | [8]; at 33.0 µM -1% | [8]; at 100.0 µM 30% | [9]; at 1.2 µM -3% | [9]; at 3.7 µM -1% | [9]; at 11.0 µM 1% | [9]; at 33.0 µM 2% | [9]; at 100.0 µM 30% | [10]; [17] -8% | [10]; [18] 44% | [10]; at 50.0 µM 65.3% | [11]; at 1.2 µM -4% | [11]; at 3.7 µM -1% | [11]; at 11.0 µM 0% | [11]; at 33.0 µM 7% | [11]; at 100.0 µM 30%
active: [5]; at 50.0 µM 81.2%

Cc1ccc2c(c1)C1(SC(C)C(=O)N1c1ccc(Cl)cc1)C(=O)N2 (stereo unspecified)
active: [12]; at 33.0 µM 96% | [12]; at 100.0 µM 99% | [13]; at 100.0 µM 99% | [15]; at 33.0 µM 94% | [15]; at 100.0 µM 99% | [16]; at 33.0 µM 94% | [16]; [18] 97% | [16]; at 50.0 µM 98.8% | [16]; at 100.0 µM 99% | [1]; at 33.0 µM 85% | [1]; at 50.0 µM 98.5% | [1]; at 100.0 µM 99% | [2]; at 33.0 µM 96% | [2]; at 100.0 µM 99% | [3]; [18] 94% | [3]; at 50.0 µM 99.4% | [4]; at 33.0 µM 91% | [4]; at 100.0 µM 99% | [5]; at 50.0 µM 97.7% | [6]; at 33.0 µM 90% | [6]; [18] 88% | [6]; at 50.0 µM 74.5% | [6]; at 100.0 µM 99% | [7]; at 33.0 µM 98% | [7]; at 100.0 µM 99% | [8]; at 33.0 µM 95% | [8]; at 100.0 µM 99% | [9]; at 33.0 µM 94% | [9]; at 100.0 µM 99% | [10]; [18] 98% | [10]; at 50.0 µM 99% | [11]; at 33.0 µM 97% | [11]; at 100.0 µM 98%
inactive: [12]; at 1.2 µM 0% | [12]; at 3.7 µM 4% | [12]; at 11.0 µM 16% | [13]; at 1.2 µM 0% | [13]; at 3.7 µM 5% | [13]; at 11.0 µM 4% | [13]; at 33.0 µM 55% | [14]; at 1.2 µM -2% | [14]; at 3.7 µM -1% | [14]; at 11.0 µM 1% | [14]; at 33.0 µM -2% | [14]; at 100.0 µM -3% | [15]; at 1.2 µM -5% | [15]; at 3.7 µM -6% | [15]; at 11.0 µM 3% | [16]; at 1.2 µM -2% | [16]; at 3.7 µM 1% | [16]; [17] 12% | [16]; at 11.0 µM 9% | [1]; at 1.2 µM -2% | [1]; at 3.7 µM 5% | [1]; [17] -12% | [1]; at 11.0 µM 12% | [1]; [18] 17% | [2]; at 1.2 µM -3% | [2]; at 3.7 µM 3% | [2]; at 11.0 µM 12% | [3]; [17] 8% | [4]; at 1.2 µM -1% | [4]; at 3.7 µM -11% | [4]; at 11.0 µM 4% | [5]; [17] 4% | [5]; [18] 49% | [6]; at 1.2 µM 3% | [6]; at 3.7 µM 10% | [6]; [17] 19% | [6]; at 11.0 µM 30% | [7]; at 1.2 µM -2% | [7]; at 3.7 µM 1% | [7]; at 11.0 µM 8% | [8]; at 1.2 µM -1% | [8]; at 3.7 µM 3% | [8]; at 11.0 µM 17% | [9]; at 1.2 µM 2% | [9]; at 3.7 µM 7% | [9]; at 11.0 µM 25% | [10]; [17] 51% | [11]; at 1.2 µM 4% | [11]; at 3.7 µM 17% | [11]; at 11.0 µM 54%
